# Source: PubChem BioAssay (Tox21)
# Values without a mark were called inactive. Entries that show only a call come without a potency. Active and inactive are the calls of the source. The call rests on the fitted dose curve.
# Target: Acetylcholinesterase (Homo sapiens) (UniProt P22303)
# Assay: Acetylcholinesterase (AChE) small molecule antagonists: enzyme-based qHTS assay with human liver microsomes (AID 1347399); further: nearly all actives have a fitted effect of over 60% in size
# Settings: Potency: qHTS inhibition; outcome: qHTS inhibition; series mostly up to 115 µM
# In short: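 Recombinant human AChE (50 mU/mL in the enzyme mix) and human liver microsomes (0.25 mg/mL final) were preincubated with compound and NADPH (0.25 mg/mL final) for 30 min at 37 C. Acetylthiocholine/DTNB was then added; thiocholine was read colorimetrically after 10 min at room temperature.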
# Sequence of Acetylcholinesterase (Homo sapiens) (P22303 whole entry, looked up): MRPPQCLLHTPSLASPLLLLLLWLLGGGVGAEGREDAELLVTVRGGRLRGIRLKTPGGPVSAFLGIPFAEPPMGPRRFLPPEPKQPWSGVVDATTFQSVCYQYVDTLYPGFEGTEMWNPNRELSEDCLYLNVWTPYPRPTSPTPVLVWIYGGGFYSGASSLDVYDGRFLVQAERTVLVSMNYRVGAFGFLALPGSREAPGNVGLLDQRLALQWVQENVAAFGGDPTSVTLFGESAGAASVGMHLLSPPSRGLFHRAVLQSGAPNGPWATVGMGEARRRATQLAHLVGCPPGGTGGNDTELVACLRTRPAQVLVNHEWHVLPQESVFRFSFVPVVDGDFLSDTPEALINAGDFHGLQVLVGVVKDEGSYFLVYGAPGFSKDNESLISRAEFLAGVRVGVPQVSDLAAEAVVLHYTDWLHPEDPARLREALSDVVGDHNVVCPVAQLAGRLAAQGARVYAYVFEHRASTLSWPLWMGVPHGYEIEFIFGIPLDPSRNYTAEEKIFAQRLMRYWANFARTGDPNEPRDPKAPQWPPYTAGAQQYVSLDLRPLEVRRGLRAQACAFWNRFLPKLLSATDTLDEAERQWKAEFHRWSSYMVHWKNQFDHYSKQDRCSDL
Compound,Potency,"activity change, negative = inhibition"
CC1(C)CC(N)CC(C)(C)N1,inactive,–
CC(C)(C)C(=O)O,inactive,–
Cc1cc(O)c2c(O)c3c(O)cccc3cc2c1,inactive,–
O=c1c2ccccc2nnn1CCl,inactive,–
O=C1CCCC(=O)C1,inactive,–
O=C(NN1CCCC1)NS(=O)(=O)c1ccc(Cl)cc1,inactive,–
CC/C=C\CCCCO,inactive,–
OCCCS,inactive,–
CC1=CC(=O)[C@H]2C[C@@H]1C2(C)C,inactive,–
NC(=O)c1ccccc1,inactive,–
Cc1cc(C)c(NC(=O)CN(CC(=O)O)CC(=O)O)c(C)c1Br,inactive,–
COc1cc(Cl)ccc1Oc1ccc(Cl)cc1Cl,inactive,–
CC(C)(C)c1ccc(OC(=O)c2ccccc2O)cc1,inactive,–
COc1ccc(S(=O)(=O)N2c3ccc(Cl)cc3[C@@](O)(c3ccccc3Cl)[C@H]2C(=O)N2CCC[C@@H]2C(N)=O)cc1OC,inactive,–
CCCCC(CC)COCCO (centres undefined),inactive,–
CC(=O)CCC1=C(C)CCCC1(C)C,inactive,–
CC1(c2ccccc2)OC(C(=O)O)=CC1=O (centres undefined),inactive,–
COc1cccc(O)c1O,inactive,–
N#Cc1c(F)cccc1F,inactive,–
CC(C)(O)c1ccccc1CC[C@@H](SCC1(CC(=O)O)CC1)c1cccc(/C=C/c2ccc3ccc(Cl)cc3n2)c1,inactive,–

Compound,Potency,"activity change, negative = inhibition"
CC(C)(C)C1CCCCC1=O (centres undefined),inactive,–
O=C1OC(=O)C2C3C=CC(C3)C12 (centres undefined),inactive,–
CCCCCCCCCCc1ccccc1,inactive,–
O=C(O)Cc1ccc(OCCNC[C@H](O)c2ccccc2)cc1,inactive,–
C=CCOc1nc(OCC=C)nc(OCC=C)n1,inactive,–
CCC(=O)OC/C=C(\C)CCC=C(C)C,inactive,–
C[C@@H]1CN(c2c(F)c(F)c3c(=O)c(C(=O)O)cn(C4CC4)c3c2F)C[C@H](C)N1,–,-1.43% [at 23.6 µM]
CCOc1ccc(NC(=O)OC(C)C)cc1OCC,inactive,–
O=C(O)c1cccc(Cl)n1,inactive,–
Cc1cc(OI)c(C(C)C)cc1-c1cc(C(C)C)c(OI)cc1C,inactive,–
COc1cc(-c2nc(NC(=O)c3cc4cc(C)cc(C)c4n3CC(=O)O)sc2CCC2CCCCC2)c(OC)cc1Cl,inactive,–
CCNc1nc(NC(C)CC)nc(OC)n1 (centres undefined),inactive,–
CCCCOC(=O)CC,inactive,–
CCCCOc1ccc(CC(=O)NO)cc1,inactive,–
NC(=O)C1CO1 (centres undefined),inactive,–
CC(C)(C)C1CCC(CC2=C(O)c3ccccc3C(=O)C2=O)CC1 (centres undefined),inactive,–
ON=C1CCCC1,inactive,–
CO[Si](CCCNCCC[Si](OC)(OC)OC)(OC)OC,inactive,–
CCOC(=O)C1=NN(c2ccc(Cl)cc2Cl)C(C)(C(=O)OCC)C1 (centres undefined),inactive,–
